# Only some compounds are listed: those with a hit (about 2.3% of all), similar ones and a draw of the others.
# 697 NFkB inh – lowers PMA/ionomycin-induced NF-kB signal in 697 B cells | 697 B-cell NF-kB luciferase reporter, 16 h | inhibition, % at 4 µM | hit rate 0.33% among 330,000 | AID 435022; in the data active = inhibition above about 35%
# Shn3 3UTR inh – Schnurri-3 reporter inhibition in Clone20 osteoblasts. AID 588674. inhibition, % at 12.5 µM. hit rate 0.52% among 360,000. Clone20 osteoblast Shn3 3'UTR firefly luciferase, 24 h;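 active = mean inhibition of at least 75% with every replicate also reaching 75%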;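 note: 0% = median of neutral control wells and 100% = pilot-screen positive control compound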
# TAG inh – triacylglycerol accumulation inhibition; H9c2 cells, Nile Red lipid (TAG) fluorescence; cells loaded with 200 µM oleic acid; inhibition, % at 12.5 µM; hit rate 0.66% among 230,000;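 active = pattern-corrected inhibition of lipid staining of at least 50% with the nuclear-stain viability signal not falling by more than 50%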;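 note: 0% = DMSO wells and 100% = triacsin C control wells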
# aSyn UTR inh – MLPCN primary screen, SNCA 5' untranslated region. inhibition, % (tested at 7.5 µM). hit rate 0.82% among 300,000. AID 1813. alpha-synuclein 5'UTR reporter, inhibitor activity; in the data active = inhibition above about 60%;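 note: H4 neuroglioblastoma cells stably carrying SNCA 5'UTR luciferase fusion; 0% = DMSO wells and 100% = positive control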
# Gli-Sufu block – antagonists of Gli-Sufu signaling | hit rate 0.74% among 340,000 | Sufu-KO-LIGHT fibroblasts, Gli luciferase reporter luminescence | inhibition, % at 5 µM;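 active = inhibition above about 55%, limit read from the data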;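 note: 0% = DMSO-treated cells and 100% = wells with medium but no cells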
# Jurkat NFkB inh – lowers PMA/ionomycin-induced NF-kB signal in Jurkat cells; PMA/ionomycin-induced NF-kB luciferase reporter, luminescence; AID 435003; hit rate 0.53% among 330,000; inhibition, % at 4 µM; in the data active = inhibition above about 50%
# 697 NFkB conf – inhibitors of the PMA/ionomycin-induced NF-kB reporter in 697 B cells, retest. hit rate 35% among 2,000. shares compounds with 697 NFkB inh. inhibition, % at 4 µM. 697 B-cell NF-kB luciferase, 16 h; in the data active = inhibition mostly above about 28%, no sharp cut-off; inactive = mostly below about 22%
# * hit, by the source's call; i = inactive; . = no result given.
SMILES,697 NFkB inh,Shn3 3UTR inh,TAG inh,aSyn UTR inh,Gli-Sufu block,Jurkat NFkB inh,697 NFkB conf
COc1ccc(N2CCN(S(=O)(=O)CCNC(=O)C(C)Oc3ccccc3)CC2)cc1 (stereo not drawn),6,3,-3,-7,2,-9,.
COCc1ccc(C(=O)N2CCC(CCC(=O)Nc3cccc(C)c3)CC2)s1,39*,-2,.,43,9,19,17
COc1ccc(-c2ccc(OC)c([C@H]3[C@H]4C=CC[C@@H](C)[C@@H]4C(=O)N3Cc3ccccc3)c2)cc1C,42*,17,33,23,13,18,51*
COc1ccc(C(=O)NCc2cc(C)nc3ccccc23)cc1OC,-6,14,-5,14,43,16,.
CCOC(=O)c1nn(-c2ccc3c(c2)CCN3C(C)=O)cc1O,36*,-44,.,16,-65,-32,22
O=C1CN(CN2CCCCC2)C(=O)CN1CN1CCCCC1,.,-6,.,.,.,.,.
N=c1c(C(=O)NCc2ccc3c(c2)OCO3)cc2c(=O)n3ccccc3nc2n1CC1CCCO1 (stereo not drawn),13,-14,.,-14,2,26,.
O=C(Nc1ncccc1O)c1ccc(S(=O)(=O)Nc2ccccc2)cc1,-402,-328,-49,i,44,12,-359
Cc1ccccc1N1CC(=O)Nc2c(oc3nc(-c4ccccc4)cc(C)c23)C1=O,38*,-4,12,3,7,-1,-3
COc1ccc(C(=O)N/N=C/c2cc3ccccc3[nH]c2=S)cc1,36*,-13,-49,1,5,16,2
CN(C)CCCN(C(=O)CCc1ccccc1)c1nc2ccc(F)cc2s1,14,6,.,-70,7,8,.
N#C/C(=N\Nc1ccccc1)C(N)=S,-19,.,-1,18,13,10,.
CC1(c2nnc(-c3cccc(Cl)c3)o2)CC(c2cccc(Cl)c2)=NO1 (stereo not drawn),37*,-14,-2,8,-12,33,37*
Cc1ccoc1C(=O)Nc1ccc(CC(=O)O)cc1,66*,39,.,84*,31,38,60*
Cc1c(CCC(=O)O)c(=O)oc2cc3oc4c(c3cc12)CCCC4,40*,29,14,68*,18,1,35*
Cc1ccc(C(C)C)c(OCC(O)CN2CCc3ccccc3C2)c1 (stereo not drawn),-14,61,-32,13,42,0,.
C[C@@]12C(=O)Nc3ccc(Br)cc3C(=O)N1[C@H]1c3ccccc3OC[C@@H]1[C@@H]2c1ccccc1,17,28,8,.,-9,-3,.
CN(C)c1ccc(-c2nc3cc(N)ccc3o2)cc1,-297,9,6,93*,-34,-134,-202
O=C(/C=C/Nc1ccc(F)cc1Br)c1ccccc1,-343,-7,2,70*,-19,-47,-124
COc1ccc(N(CC(=O)N2CCN(c3cccc(Cl)c3)CC2)S(=O)(=O)c2c(C)noc2C)cc1,-2,30,.,16,16,1,.
Cc1ccc(-c2nc(N)n(C(=O)c3ccco3)n2)cc1,36*,-3,3,-29,4,-20,-12
COc1ccccc1C(=O)Nc1ccc2c(c1)CCCN2C(=O)c1ccccc1,-3,-5,.,-36,-16,-2,.
CCCC(c1c(C)n(C)n(-c2ccccc2)c1=O)c1c(C)n(C)n(-c2ccccc2)c1=O,40*,8,-11,23,0,-1,0
CC(C)(C)c1ccc(-c2cc(N)n[nH]2)cc1,44*,33,0,91*,7,-50,45*
O=C(c1ccncc1)N1CCN(c2cc(-c3ccccc3)nc3cc(-c4cccc(Cl)c4)nn23)CC1,.,10,50,.,.,.,.
Cc1ccc(/C=C/C(=O)NC2=NCCS2)cc1,-417,-20,.,8,-94,-144,-315
c1ccc([C@H]2CN3C(=N2)Sc2ccccc23)cc1,-268,-60,2,.,-21,-137,-347
Cc1ccc(C(=O)NC(=S)Nc2ccc(-c3cc4ccccc4oc3=O)cc2)c(C)c1,36*,48,-4,88*,4,10,9

# Compound activity (PubChem)
